# Experimental data reported in article PMC7862700, “An all-to-all approach to the identification of sequence-specific readers for epigenetic DNA modifications on cytosine”.
# Experiments:
# Assay in all cases: DAPPL (digital affinity profiling via proximity ligation, sequencing); 10 mM Tris-HCl pH 7.5, 50 mM NaCl, 1 mM DTT, 4% glycerol, room temperature, 30 min; GST-TFs on glutathione beads, 16-mer random dsDNA library, 0.1% formaldehyde crosslink after washing; high values mean tight binding
# FLI1 = biological target: T1, FLI1 (Homo sapiens, UniProt Q01543 1-452); conditions: protein: recombinant; tags: N-terminal GST; dsDNA, one strand shown
# T1 sequence: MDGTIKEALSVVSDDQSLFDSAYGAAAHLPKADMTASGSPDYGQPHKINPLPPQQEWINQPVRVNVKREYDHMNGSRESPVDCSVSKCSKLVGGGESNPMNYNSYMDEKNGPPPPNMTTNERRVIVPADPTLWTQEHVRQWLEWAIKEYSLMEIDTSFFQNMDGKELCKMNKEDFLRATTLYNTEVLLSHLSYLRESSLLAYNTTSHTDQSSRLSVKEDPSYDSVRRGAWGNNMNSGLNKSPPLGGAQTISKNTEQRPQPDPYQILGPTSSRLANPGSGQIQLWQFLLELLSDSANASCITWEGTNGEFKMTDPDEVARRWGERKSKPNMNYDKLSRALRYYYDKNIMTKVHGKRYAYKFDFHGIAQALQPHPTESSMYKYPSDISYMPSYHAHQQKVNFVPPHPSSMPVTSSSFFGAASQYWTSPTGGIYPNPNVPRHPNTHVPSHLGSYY
# Procedure, shortened: (§1)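 Human transcription factors fused to GST were expressed in yeast, captured on glutathione beads, given DNA barcodes and pooled with a GST-only negative control. Pools were incubated with 200 nmole of a 16-mer random double-stranded DNA library in Tris/NaCl/DTT/glycerol buffer at room temperature for 30 min. They were then washed, crosslinked with 0.1% formaldehyde, proximity-ligated (BsaI/T4 ligase, 1 h, 37 °C), PCR-amplified and sequenced on an Illumina NextSeq500. Binding signal is each 6-mer's read frequency for a factor divided by its frequency for the GST control.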
# ELK1 = biological target: T2, ELK1 (Homo sapiens, UniProt P19419 1-428); conditions: protein: recombinant; tags: N-terminal GST; dsDNA, one strand shown
# T2 sequence: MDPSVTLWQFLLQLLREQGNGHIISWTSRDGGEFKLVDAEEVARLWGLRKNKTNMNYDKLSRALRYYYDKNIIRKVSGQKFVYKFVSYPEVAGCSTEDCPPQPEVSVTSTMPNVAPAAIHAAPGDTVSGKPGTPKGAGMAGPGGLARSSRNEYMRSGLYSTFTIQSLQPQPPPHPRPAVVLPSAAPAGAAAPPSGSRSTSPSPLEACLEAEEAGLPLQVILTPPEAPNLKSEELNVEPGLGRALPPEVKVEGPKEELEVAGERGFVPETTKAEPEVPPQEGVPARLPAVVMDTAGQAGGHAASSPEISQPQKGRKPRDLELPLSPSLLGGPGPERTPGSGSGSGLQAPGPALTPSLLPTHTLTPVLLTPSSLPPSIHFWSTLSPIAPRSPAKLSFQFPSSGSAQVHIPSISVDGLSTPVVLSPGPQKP
# Procedure, shortened: as §1
# GABPA = biological target: T3, GABPA (Homo sapiens, UniProt Q06546 1-454); conditions: protein: recombinant; tags: N-terminal GST; dsDNA, one strand shown
# T3 sequence: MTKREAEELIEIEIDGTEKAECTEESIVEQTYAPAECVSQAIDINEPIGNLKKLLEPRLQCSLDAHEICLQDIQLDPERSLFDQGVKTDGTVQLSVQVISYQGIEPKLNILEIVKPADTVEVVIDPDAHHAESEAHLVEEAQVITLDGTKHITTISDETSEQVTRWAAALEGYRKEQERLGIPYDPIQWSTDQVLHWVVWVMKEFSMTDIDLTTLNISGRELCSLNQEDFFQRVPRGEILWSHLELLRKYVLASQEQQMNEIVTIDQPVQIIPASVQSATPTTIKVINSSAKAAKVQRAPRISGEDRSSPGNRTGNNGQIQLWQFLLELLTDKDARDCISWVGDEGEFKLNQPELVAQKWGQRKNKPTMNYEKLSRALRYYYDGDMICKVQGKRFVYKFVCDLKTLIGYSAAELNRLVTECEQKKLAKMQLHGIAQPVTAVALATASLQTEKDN
# Procedure, shortened: as §1
# ERG = biological target: T4, ERG (Homo sapiens, UniProt P11308 1-479); conditions: protein: recombinant; tags: N-terminal GST; dsDNA, one strand shown
# T4 sequence: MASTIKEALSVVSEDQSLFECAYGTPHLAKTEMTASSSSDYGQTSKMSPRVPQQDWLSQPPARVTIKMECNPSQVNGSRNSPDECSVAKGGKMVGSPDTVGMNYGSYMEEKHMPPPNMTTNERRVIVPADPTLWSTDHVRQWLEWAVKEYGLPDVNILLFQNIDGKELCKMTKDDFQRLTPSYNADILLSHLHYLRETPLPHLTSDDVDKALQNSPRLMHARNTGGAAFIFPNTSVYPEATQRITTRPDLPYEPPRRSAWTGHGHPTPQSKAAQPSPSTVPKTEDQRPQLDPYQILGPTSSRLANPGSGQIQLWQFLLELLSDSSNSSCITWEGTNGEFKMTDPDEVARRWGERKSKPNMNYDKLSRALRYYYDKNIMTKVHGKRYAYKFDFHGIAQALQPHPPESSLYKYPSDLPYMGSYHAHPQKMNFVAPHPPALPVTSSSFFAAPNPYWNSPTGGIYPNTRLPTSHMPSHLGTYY
# Procedure, shortened: as §1
# ELF1 = ELF1 (Homo sapiens, UniProt P32519 1-619); conditions: protein: recombinant; tags: N-terminal GST; dsDNA, one strand shown
# ELF1, sequence (P32519 whole entry): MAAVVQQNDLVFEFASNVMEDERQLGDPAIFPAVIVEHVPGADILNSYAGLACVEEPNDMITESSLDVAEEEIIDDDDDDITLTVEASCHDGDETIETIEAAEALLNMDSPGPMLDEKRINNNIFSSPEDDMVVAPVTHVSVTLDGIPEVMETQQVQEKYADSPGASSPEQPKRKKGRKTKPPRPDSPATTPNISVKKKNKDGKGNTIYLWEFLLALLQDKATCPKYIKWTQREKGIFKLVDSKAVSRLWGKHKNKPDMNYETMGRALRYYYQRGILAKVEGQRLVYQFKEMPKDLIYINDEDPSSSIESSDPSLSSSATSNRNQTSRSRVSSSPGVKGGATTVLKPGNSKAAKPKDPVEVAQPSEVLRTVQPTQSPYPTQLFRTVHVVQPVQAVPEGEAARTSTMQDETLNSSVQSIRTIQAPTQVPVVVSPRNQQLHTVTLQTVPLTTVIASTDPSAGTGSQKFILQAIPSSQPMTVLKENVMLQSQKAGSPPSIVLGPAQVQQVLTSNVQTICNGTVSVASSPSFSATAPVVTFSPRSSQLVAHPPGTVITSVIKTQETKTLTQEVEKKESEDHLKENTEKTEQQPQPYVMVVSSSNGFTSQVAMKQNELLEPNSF
# Procedure, shortened: as §1
# EHF = biological target: T5, EHF (Homo sapiens, UniProt Q9NZC4 1-300); conditions: protein: recombinant; tags: N-terminal GST; dsDNA, one strand shown
# T5 sequence: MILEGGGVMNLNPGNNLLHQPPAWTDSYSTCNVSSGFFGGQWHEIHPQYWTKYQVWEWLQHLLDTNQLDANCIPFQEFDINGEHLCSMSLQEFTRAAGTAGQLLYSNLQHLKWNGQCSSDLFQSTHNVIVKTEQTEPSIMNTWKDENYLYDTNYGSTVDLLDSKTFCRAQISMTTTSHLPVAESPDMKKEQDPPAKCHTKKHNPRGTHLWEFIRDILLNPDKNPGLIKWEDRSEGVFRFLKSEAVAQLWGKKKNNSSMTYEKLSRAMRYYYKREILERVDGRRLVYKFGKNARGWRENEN
# Procedure, shortened: as §1
# SPI1 = SPI1 (Homo sapiens, UniProt P17947 1-270); conditions: protein: recombinant; tags: N-terminal GST; dsDNA, one strand shown
# Procedure, shortened: as §1
# SPIB = SPIB (Homo sapiens, UniProt Q01892 1-262); conditions: protein: recombinant; tags: N-terminal GST; dsDNA, one strand shown
# SPIB, sequence (Q01892 whole entry): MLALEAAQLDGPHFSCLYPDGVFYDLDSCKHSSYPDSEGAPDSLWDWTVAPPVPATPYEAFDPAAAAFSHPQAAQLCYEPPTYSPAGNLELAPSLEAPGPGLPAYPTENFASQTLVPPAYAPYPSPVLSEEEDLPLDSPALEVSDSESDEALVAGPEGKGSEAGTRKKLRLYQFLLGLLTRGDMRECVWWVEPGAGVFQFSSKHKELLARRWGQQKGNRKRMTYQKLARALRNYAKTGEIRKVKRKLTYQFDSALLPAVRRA
# Procedure, shortened: as §1
# ELK3 = biological target: T6, ELK3 (Homo sapiens, UniProt P41970 1-407); conditions: protein: recombinant; tags: N-terminal GST; dsDNA, one strand shown
# T6 sequence: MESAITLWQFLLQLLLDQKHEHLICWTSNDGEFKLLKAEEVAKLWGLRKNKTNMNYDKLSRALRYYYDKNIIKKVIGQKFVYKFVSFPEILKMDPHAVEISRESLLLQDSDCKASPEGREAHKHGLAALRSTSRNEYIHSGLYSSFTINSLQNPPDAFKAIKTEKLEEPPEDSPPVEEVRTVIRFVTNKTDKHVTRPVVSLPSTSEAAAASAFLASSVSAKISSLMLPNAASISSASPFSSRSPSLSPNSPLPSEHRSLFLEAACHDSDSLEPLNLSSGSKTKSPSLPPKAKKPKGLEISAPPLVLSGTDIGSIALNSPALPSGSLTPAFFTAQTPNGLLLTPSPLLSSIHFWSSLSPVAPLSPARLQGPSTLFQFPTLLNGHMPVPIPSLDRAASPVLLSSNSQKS
# Procedure, shortened: as §1
# FEV = biological target: T7, FEV (Homo sapiens, UniProt Q99581 1-238); conditions: protein: recombinant; tags: N-terminal GST; dsDNA, one strand shown
# T7 sequence: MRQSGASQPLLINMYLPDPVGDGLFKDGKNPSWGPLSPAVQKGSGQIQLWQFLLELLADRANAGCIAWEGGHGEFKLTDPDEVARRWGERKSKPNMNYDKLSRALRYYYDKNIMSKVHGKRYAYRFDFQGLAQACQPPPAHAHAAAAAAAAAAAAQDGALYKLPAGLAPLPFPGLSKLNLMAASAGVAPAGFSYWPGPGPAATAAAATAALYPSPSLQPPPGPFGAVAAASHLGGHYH
# Procedure, shortened: as §1
# ETV5 = ETV5 (Homo sapiens, UniProt P41161 1-510); conditions: protein: recombinant; tags: N-terminal GST; dsDNA, one strand shown
# ETV5, sequence (P41161 whole entry): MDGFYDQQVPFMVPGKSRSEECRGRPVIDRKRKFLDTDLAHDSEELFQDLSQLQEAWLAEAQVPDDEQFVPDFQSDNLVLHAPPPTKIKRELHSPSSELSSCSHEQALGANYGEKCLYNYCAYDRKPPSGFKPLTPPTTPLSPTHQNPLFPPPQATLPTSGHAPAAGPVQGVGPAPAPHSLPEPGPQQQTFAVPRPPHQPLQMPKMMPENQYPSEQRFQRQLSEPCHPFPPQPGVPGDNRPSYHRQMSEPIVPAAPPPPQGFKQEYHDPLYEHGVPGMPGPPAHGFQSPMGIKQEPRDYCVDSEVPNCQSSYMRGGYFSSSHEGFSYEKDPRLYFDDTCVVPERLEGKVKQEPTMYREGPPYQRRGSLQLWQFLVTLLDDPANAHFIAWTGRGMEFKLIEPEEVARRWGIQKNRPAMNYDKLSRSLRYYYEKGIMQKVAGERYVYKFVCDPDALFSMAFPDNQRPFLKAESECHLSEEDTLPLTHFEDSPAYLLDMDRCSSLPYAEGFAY
# Procedure, shortened: as §1
# HSF1 = HSF1 (Homo sapiens, UniProt Q00613 1-529); conditions: protein: recombinant; tags: N-terminal GST; chain copies: 3; dsDNA, one strand shown
# HSF1, sequence (Q00613 whole entry): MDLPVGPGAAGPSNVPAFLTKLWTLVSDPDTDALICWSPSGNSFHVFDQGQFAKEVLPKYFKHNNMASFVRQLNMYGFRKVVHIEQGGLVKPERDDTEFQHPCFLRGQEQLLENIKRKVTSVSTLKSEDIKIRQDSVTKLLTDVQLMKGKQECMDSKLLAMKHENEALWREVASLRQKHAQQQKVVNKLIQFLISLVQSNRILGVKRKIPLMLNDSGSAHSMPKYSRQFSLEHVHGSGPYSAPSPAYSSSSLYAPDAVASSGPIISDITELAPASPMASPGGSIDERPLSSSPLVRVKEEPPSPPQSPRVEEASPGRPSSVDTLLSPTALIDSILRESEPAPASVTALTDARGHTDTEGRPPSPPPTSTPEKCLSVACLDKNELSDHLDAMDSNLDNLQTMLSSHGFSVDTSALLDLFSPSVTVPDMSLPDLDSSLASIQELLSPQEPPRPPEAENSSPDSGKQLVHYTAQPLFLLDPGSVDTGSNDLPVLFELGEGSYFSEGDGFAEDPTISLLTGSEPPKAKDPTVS
# Procedure, shortened: as §1
# SPIC = biological target: T8, SPIC (Homo sapiens, UniProt Q8N5J4 1-248); conditions: protein: recombinant; tags: N-terminal GST; dsDNA, one strand shown
# T8 sequence: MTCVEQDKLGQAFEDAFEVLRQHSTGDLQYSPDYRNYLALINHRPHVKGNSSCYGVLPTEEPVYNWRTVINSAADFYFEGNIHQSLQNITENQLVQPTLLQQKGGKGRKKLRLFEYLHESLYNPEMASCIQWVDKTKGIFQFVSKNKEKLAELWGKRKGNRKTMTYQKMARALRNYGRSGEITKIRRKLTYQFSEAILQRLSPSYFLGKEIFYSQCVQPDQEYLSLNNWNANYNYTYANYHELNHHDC
# Procedure, shortened: as §1
# ELF4 = ELF4 (Homo sapiens, UniProt Q99607 1-663); conditions: protein: recombinant; tags: N-terminal GST; dsDNA, one strand shown
# ELF4, sequence (Q99607 whole entry): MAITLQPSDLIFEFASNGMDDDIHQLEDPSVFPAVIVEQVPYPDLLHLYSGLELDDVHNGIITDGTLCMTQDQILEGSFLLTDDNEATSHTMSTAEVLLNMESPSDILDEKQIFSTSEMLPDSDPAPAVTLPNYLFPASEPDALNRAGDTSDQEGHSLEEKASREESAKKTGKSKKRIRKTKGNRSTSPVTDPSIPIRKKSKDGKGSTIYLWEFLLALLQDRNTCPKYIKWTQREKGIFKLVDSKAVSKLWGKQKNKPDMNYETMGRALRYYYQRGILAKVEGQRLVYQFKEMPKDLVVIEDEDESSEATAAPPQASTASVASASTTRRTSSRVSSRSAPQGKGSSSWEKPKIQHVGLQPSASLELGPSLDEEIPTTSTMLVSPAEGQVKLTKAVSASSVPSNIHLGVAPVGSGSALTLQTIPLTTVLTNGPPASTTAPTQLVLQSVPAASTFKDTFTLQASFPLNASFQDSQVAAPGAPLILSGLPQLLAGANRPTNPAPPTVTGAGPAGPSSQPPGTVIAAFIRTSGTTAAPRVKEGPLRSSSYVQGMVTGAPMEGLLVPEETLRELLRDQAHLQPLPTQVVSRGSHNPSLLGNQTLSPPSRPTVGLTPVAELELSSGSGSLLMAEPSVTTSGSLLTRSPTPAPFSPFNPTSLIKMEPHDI
# Procedure, shortened: as §1
# ELK4 = biological target: T9, ELK4 (Homo sapiens, UniProt P28324-2 1-405); conditions: protein: recombinant; tags: N-terminal GST; dsDNA, one strand shown
# T9 sequence: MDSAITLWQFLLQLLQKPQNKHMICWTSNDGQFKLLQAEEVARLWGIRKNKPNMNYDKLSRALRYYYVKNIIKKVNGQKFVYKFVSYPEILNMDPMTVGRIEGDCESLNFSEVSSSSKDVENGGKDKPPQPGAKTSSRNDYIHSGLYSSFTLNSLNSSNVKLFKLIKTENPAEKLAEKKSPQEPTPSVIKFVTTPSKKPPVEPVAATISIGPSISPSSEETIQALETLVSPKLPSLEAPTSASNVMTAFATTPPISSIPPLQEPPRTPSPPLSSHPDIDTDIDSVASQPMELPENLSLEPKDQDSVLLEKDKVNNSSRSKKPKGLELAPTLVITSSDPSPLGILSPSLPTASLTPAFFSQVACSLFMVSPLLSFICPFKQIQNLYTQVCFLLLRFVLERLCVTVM
# Procedure, shortened: as §1
# ETV2 = biological target: T10, ETV2 (Homo sapiens, UniProt O00321 1-342); conditions: protein: recombinant; tags: N-terminal GST; dsDNA, one strand shown
# T10 sequence: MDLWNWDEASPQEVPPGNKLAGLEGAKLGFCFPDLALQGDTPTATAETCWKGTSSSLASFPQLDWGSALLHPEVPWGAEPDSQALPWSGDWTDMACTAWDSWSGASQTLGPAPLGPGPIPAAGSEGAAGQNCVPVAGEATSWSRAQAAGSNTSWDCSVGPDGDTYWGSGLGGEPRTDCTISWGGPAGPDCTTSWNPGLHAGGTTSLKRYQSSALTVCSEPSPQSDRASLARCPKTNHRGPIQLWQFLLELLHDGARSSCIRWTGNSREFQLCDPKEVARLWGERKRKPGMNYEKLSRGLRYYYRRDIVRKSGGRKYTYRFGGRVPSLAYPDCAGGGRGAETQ
# Procedure, shortened: as §1
# ELF3 = biological target: T11, ELF3 (Homo sapiens, UniProt P78545 1-371); conditions: protein: recombinant; tags: N-terminal GST; dsDNA, one strand shown
# T11 sequence: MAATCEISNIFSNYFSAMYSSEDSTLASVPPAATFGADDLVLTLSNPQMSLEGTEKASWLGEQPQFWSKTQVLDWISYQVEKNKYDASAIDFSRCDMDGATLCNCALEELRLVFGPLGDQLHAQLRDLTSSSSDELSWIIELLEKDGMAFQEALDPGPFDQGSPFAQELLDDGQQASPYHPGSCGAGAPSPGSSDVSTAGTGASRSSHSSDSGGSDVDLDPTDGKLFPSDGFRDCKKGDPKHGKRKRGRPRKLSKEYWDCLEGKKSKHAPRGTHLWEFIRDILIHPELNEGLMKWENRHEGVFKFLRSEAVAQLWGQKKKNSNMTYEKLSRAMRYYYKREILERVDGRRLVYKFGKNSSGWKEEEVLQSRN
# Procedure, shortened: as §1
# CRX = CRX (Homo sapiens, UniProt O43186 1-299); conditions: protein: recombinant; tags: N-terminal GST; dsDNA, one strand shown
# CRX, sequence (O43186 whole entry): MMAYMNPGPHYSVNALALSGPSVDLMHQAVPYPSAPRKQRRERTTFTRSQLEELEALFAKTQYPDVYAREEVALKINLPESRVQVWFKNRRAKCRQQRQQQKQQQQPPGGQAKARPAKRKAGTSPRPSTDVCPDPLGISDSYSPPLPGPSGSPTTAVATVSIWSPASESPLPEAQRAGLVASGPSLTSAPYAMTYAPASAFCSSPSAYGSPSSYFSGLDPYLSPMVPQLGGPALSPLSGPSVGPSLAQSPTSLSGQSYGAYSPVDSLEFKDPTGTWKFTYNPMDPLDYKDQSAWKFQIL
# Procedure, shortened: as §1
# ETV1 = ETV1 (Homo sapiens, UniProt P50549 1-477); conditions: protein: recombinant; tags: N-terminal GST; dsDNA, one strand shown
# ETV1, sequence (P50549 whole entry): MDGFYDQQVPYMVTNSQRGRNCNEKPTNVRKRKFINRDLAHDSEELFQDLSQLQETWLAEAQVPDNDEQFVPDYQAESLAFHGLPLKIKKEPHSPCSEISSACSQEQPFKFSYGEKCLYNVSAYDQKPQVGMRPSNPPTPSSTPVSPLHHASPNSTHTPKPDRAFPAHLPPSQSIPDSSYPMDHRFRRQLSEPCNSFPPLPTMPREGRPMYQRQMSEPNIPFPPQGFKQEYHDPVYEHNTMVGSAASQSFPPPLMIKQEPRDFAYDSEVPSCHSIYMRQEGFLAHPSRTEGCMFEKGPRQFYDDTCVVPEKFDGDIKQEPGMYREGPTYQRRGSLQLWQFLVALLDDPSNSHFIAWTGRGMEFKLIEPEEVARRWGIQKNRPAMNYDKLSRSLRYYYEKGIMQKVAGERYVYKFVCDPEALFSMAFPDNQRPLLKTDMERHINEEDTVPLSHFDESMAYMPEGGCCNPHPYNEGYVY
# Procedure, shortened: as §1
sequence,measurement,setting,value
TACCCG,binding signal,FLI1,"1.42 fold enrichment (6-mer frequency, TF over GST control)"
same,binding signal,ELK1,"1.35 fold enrichment (6-mer frequency, TF over GST control)"
same,binding signal,GABPA,"1.51 fold enrichment (6-mer frequency, TF over GST control)"
same,binding signal,ERG,"1.57 fold enrichment (6-mer frequency, TF over GST control)"
same,binding signal,ELF1,"1.52 fold enrichment (6-mer frequency, TF over GST control)"
same,binding signal,EHF,"1.58 fold enrichment (6-mer frequency, TF over GST control)"
same,binding signal,SPI1,"1.42 fold enrichment (6-mer frequency, TF over GST control)"
same,binding signal,SPIB,"1.52 fold enrichment (6-mer frequency, TF over GST control)"
same,binding signal,ELK3,"1.37 fold enrichment (6-mer frequency, TF over GST control)"
same,binding signal,FEV,"1.39 fold enrichment (6-mer frequency, TF over GST control)"
same,binding signal,ETV5,"1.5 fold enrichment (6-mer frequency, TF over GST control)"
same,binding signal,HSF1,"1.25 fold enrichment (6-mer frequency, TF over GST control)"
same,binding signal,SPIC,"1.55 fold enrichment (6-mer frequency, TF over GST control)"
same,binding signal,ELF4,"1.4 fold enrichment (6-mer frequency, TF over GST control)"
same,binding signal,ELK4,"1.55 fold enrichment (6-mer frequency, TF over GST control)"
same,binding signal,ETV2,"1.44 fold enrichment (6-mer frequency, TF over GST control)"
same,binding signal,ELF3,"1.34 fold enrichment (6-mer frequency, TF over GST control)"
same,binding signal,CRX,"1.29 fold enrichment (6-mer frequency, TF over GST control)"
same,binding signal,ETV1,"1.55 fold enrichment (6-mer frequency, TF over GST control)"
